# Test results reported in PubChem BioAssay (NCATS).
# Values joined by “and” are separate entries in the source; they are usually repeats but may differ in a detail not shown here. Equal entries are not always repeated. Records with an inconclusive call do not appear. A structure can be active in one record and inactive in another. Active and inactive are the calls of the source. Unless noted, calls follow the shape of the dose curve; as a rule, active = well fitted curve in either direction with a large enough effect (not every such curve was filed as active); inconclusive = small, poorly fitted or top-dose-only effect, or another doubt; inactive = flat fitted curve, though single readings scatter.
# Columns and labels:
# [1] = AP1 Signaling Pathway (AID 357); details: ME-180 (cervical carcinoma) AP-1-bla reporter, EGF-induced, beta-lactamase ratio, 5 h; also: % is scaled to controls: 0 for no effect and ±100 for the full control effect
# How it was run: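 Modulation of EGF-driven AP-1 transcription was assessed with a beta-lactamase reporter in ME-180 cells. Compound and EC50 EGF were co-incubated 5 hours at 37 °C before 2.5-hour CCF4 loading at room temperature and dual-emission reading.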
# [2] = target: Cytochrome P450 1A2 (Homo sapiens) (UniProt P05177); assay: p450-cyp1a2 (AID 410; calls by dose curve; also: potency is read from the fitted curve at half-maximal effect;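 as to activity change, negative = inhibition: -100% = full effect of reference inhibitor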)
# How it was run: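 Read-out is luminescence from luciferin produced by CYP1A2 demethylation of Luciferin-ME (100uM, at Km). Detection reagent stopped the 60 min NADPH-dependent reaction; signals were normalized to 57 uM furafylline.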
# [3] = Cell Viability - BJ (AID 421; calls by dose curve;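 also: potency is read from the fitted curve at half-maximal effect; cells exposed to compound for 40 hours at 37 °C before readout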); details: BJ fibroblast viability, qHTS
# How it was run: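 Cytotoxicity as drop in intracellular ATP (CellTiter-Glo, 20 min RT) after 40 hr compound exposure of BJ fibroblasts at 37 °C. Titrations scaled between DMSO and 100 uM tamoxifen, Hill-fitted for AC50.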
# [4] = Cell Viability - Jurkat (AID 426;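 active = dose-dependent loss of cell ATP signal giving a full or clear fitted curve, ranked by lower potency value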;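 also: potency is read from the fitted curve at half-maximal effect; cells exposed to compound for 40 hours at 37 °C before ATP read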); details: qHTS
# How it was run: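 Cytotoxicity was scored as loss of cellular ATP, measured by luciferase-based luminescence, in Jurkat clone E6-1 cells after 40 h compound treatment; tamoxifen and doxorubicin served as positive controls.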
# [5] = Cell Viability - Hek293 (AID 427;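 active = compounds whose dose-response curve shows a full or clear partial loss of cell viability, called from curve shape rather than a numeric limit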;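 also: potency is read from the fitted curve at half-maximal effect; cells exposed to compound for 40 hours at 37 °C before reading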); details: qHTS
# How it was run: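 Luminescent ATP content (CellTiter-Glo, 20 min at room temperature) was measured after a 40 hr, 37 °C compound exposure of HEK293 cells. AC50 values came from Hill-equation fits of qHTS concentration-response data normalized to DMSO and 100 uM tamoxifen.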
# [6] = Cell Viability - HepG2 (AID 433; calls by dose curve;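 also: potency is read from the fitted curve at half-maximal effect; cells exposed to compound for 40 hours; potency for ATP loss meaning cytotoxicity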); details: qHTS
# How it was run: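 In this qHTS format, a 40 h, 37 °C compound incubation of HepG2 cells in complete medium precedes a 20 min CellTiter-Glo step at room temperature. Tamoxifen and doxorubicin serve as positive controls; Hill-equation fits yield AC50.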
# [7] = Cell Viability - MRC5 (AID 434; calls by dose curve;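 also: potency is read from the fitted curve at half-maximal effect; cells exposed to compound for 40 hours at 37 °C; potency reflects cytotoxicity seen as loss of intracellular ATP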); details: MRC5 lung fibroblast viability, qHTS
# How it was run: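 ATP luminescence read-out (CellTiter-Glo, 20 min RT) after 40 hr, 37 °C compound exposure of 1500 MRC5 cells/well. Data normalized to DMSO (basal) and 100 uM tamoxifen (100% inhibition); AC50 from standard Hill equation.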
# [8] = Cell Viability - SK-N-SH (AID 435; calls by dose curve;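 also: potency is read from the fitted curve at half-maximal effect; compound exposure lasted 40 h at 37 °C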); details: SK-N-SH neuroblastoma cell viability qHTS
# How it was run: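 Human neuroblastoma line, 40 h exposure at 37 °C, ATP quantified via luciferase luminescence; DMSO and 100 uM tamoxifen define 0 and 100% inhibition for AC50 fitting.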
# [9] = NFAT Signaling Pathway (AID 444); details: Jurkat NFAT-bla M1, carbachol, beta-lactamase ratio, 5 h;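 also: carbachol stimulus at about its EC50 of 1 µM final; % is scaled to controls: 0 for no effect and ±100 for the full control effect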
# How it was run: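 Jurkat cells with NFAT-driven β-lactamase reporter and co-expressed M1 receptor, stimulated with carbachol (final 1 uM, ~EC50), compound titration, 5 h at 37 °C. CCF4 loaded 1 h at RT; 460/530 nm ratio gave %activity and AC50.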
# [10] = target: Lysosomal acid glucosylceramidase (Homo sapiens) (UniProt P04062); assay: Glucocerebrosidase-p2 (AID 348; in the data active = potency below about 10 µM; also: potency is read from the fitted curve at half-maximal effect); details: purified GBA, blue fluorogenic substrate, 40 min
# How it was run: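 Normal human glucocerebrosidase (0.2 nM) with blue fluorogenic substrate (80 uM final) in citrate/phosphate pH 5.9 with 10mM sodium taurocholate, 0.01% tween-20; 40 min RT, NaOH/glycine stop; fluorescence Ex 365/Em 440; AC50 from a titration from 0.6 nM upwards.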
# [11] = at 38 µM (top of the series) unless noted
# Cytochrome P450 1A2 (Homo sapiens), sequence (P05177 whole entry, looked up): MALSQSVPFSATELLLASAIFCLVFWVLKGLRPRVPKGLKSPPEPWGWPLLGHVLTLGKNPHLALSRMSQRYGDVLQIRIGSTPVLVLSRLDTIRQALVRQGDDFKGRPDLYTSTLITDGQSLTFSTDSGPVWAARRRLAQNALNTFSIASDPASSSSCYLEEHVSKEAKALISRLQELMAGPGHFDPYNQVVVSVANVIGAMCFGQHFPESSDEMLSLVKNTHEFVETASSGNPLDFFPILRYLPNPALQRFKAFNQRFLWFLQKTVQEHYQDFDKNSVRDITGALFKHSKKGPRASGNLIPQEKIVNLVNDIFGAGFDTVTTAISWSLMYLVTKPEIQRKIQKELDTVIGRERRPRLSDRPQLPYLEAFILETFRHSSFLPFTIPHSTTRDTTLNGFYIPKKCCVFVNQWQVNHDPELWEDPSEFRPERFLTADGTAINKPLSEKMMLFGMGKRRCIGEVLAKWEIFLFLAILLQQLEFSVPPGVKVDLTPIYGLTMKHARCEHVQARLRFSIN
# Lysosomal acid glucosylceramidase (Homo sapiens), sequence (P04062 whole entry, looked up): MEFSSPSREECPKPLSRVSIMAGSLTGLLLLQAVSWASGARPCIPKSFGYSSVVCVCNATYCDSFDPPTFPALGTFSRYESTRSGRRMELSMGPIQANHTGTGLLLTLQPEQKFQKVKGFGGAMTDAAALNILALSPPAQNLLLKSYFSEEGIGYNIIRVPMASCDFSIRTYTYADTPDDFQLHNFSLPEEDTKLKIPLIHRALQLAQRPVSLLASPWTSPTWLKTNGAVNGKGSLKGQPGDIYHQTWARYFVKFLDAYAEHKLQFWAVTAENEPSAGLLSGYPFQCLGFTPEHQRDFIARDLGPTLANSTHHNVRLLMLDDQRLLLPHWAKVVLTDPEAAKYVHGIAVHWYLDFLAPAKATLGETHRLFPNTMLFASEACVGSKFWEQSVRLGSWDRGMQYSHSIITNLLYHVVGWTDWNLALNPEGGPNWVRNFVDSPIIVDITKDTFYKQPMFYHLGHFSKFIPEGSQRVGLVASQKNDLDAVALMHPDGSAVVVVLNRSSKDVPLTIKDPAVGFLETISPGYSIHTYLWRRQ
compound,measurement,setting,value
NC(=O)c1ccccc1,"activity change, negative = inhibition",[1]; [11],-2.04% (inactive)
same,Potency,[2],inactive
same,Potency,[3],> 92 µM (inactive)
same,Potency,[4],> 92 µM (inactive)
same,Potency,[5],> 92 µM (inactive)
same,Potency,[6],> 92 µM (inactive)
same,Potency,[7],> 92 µM (inactive)
same,Potency,[8],> 92 µM (inactive)
same,"activity change, negative = inhibition",[9]; [11],20.6% (inactive)
CCN(CC)CCOC(=O)c1cc(Cl)c(N)cc1OC,"activity change, negative = inhibition",[1]; [11],11.7% (inactive)
same,Potency,[2],12.6 µM (active)
same,"activity change, negative = inhibition",[9]; [11],-3.84% (inactive)
CCCCCCCCCCC/C=C\C(C)(C)/C=C\CCCC(=O)O,"activity change, negative = inhibition",[1]; [11],-13.8% (inactive)
same,Potency,[2],39.8 µM (active)
Nc1ccc2c3c(cccc13)C(=O)NC2=O,"activity change, negative = inhibition",[1]; [11],-5.58% (inactive)
same,Potency,[2],1 µM (active)
NCCCNCCCCNCCCN,"activity change, negative = inhibition",[1]; [11],11.4% (inactive)
same,Potency,[2],inactive and 15.8 µM (active)
O=c1onc2n1-c1cc(Br)ccc1OC2,"activity change, negative = inhibition",[1]; [11],1.26% (inactive)
same,Potency,[2],0.794 µM (active)
same,"activity change, negative = inhibition",[9]; [11],3.41% (inactive)
NC/C=C\C(=O)O,"activity change, negative = inhibition",[1]; [11],2.58% (inactive) and 1.13% (inactive)
same,Potency,[2],inactive
same,"activity change, negative = inhibition",[9]; [11],4.38% (inactive) and -3.77% (inactive)
Cc1ccc2c(c1)C(N1CCN(C)CC1)=Nc1cccnc1N2,"activity change, negative = inhibition",[1]; [11],22.6% (inactive)
CC(C)NC[C@H](O)COc1ccc(CC(N)=O)cc1,"activity change, negative = inhibition",[1]; at 17.2 µM (top of the series),-3.59% (inactive) and 11.3% (inactive)
same,"activity change, negative = inhibition",[1]; at 38 µM (top of the series),0.299% (inactive) and 0.963% (inactive) and -3.89% (inactive)
same,"activity change, negative = inhibition",[9]; at 17.2 µM (top of the series),-9.34% (inactive) and -0.713% (inactive)
same,"activity change, negative = inhibition",[9]; at 38 µM (top of the series),-2.26% (inactive) and 6.34% (inactive) and 5.93% (inactive)
O=C(c1ccc2c(c1)OCCO2)N1CCCCC1,"activity change, negative = inhibition",[1]; [11],1.86% (inactive)
same,Potency,[2],15.8 µM (active)
same,"activity change, negative = inhibition",[9]; [11],5.58% (inactive)
O=[N+]([O-])c1cccc2c(Br)[nH]nc12,"activity change, negative = inhibition",[1]; [11],1.06% (inactive)
same,Potency,[2],794 nM (active) and 126 nM (active)
same,"activity change, negative = inhibition",[9]; [11],-9.63% (inactive)
N#CC(C#N)=C(N)/C(C#N)=C/c1ccc(O)cc1,"activity change, negative = inhibition",[1]; [11],-3.7% (inactive)
same,Potency,[2],3.98 µM (active)
same,"activity change, negative = inhibition",[9]; [11],3.6% (inactive)
COc1ccc(NC(=O)c2ccc(-c3ccc(-c4noc(C)n4)cc3C)cc2)cc1N1CCN(C)CC1,"activity change, negative = inhibition",[1]; [11],-2.61% (inactive)
same,Potency,[2],inactive
CC(C)NCC(O)COc1ccc(CC(N)=O)cc1 (configuration not stated),"activity change, negative = inhibition",[1]; [11],5.57% [at 17.2 µM] (inactive)
Nc1ncnc2c1c(-c1ccc(Oc3ccccc3)cc1)cn2C1CCCC1,"activity change, negative = inhibition",[1]; [11],-103% (active)
same,Potency,[2],15.8 µM (active)
CCCOC(=O)c1c(-c2ccccc2)nc(CC)c(C(=O)SCC)c1CCC,"activity change, negative = inhibition",[1]; [11],2.66% (inactive)
same,Potency,[2],10 µM (active)
O=C(O)c1cccnc1C(=O)O,"activity change, negative = inhibition",[1]; [11],-4.89% (inactive)
same,Potency,[2],inactive
same,"activity change, negative = inhibition",[9]; [11],-4.14% (inactive)
Nc1ncnc2c1ncn2C1CCCC1,"activity change, negative = inhibition",[1]; [11],-12.9% (inactive)
same,Potency,[2],20 µM (active)
same,"activity change, negative = inhibition",[9]; [11],11.8% (inactive)
C#CCn1c(=O)c2c(ncn2C)n(C)c1=O,"activity change, negative = inhibition",[1]; [11],8.56% (inactive)
same,Potency,[2],inactive
same,"activity change, negative = inhibition",[9]; [11],5.67% (inactive)
NC(N)=NC(N)=Nc1cccc(Cl)c1,"activity change, negative = inhibition",[1]; [11],-8.78% (inactive)
same,Potency,[2],inactive
same,"activity change, negative = inhibition",[9]; [11],7.69% (inactive)
Nc1ccc(N2C(=O)c3ccccc3C2=O)c(Cl)c1,"activity change, negative = inhibition",[1]; [11],-5.66% (inactive)
same,Potency,[2],inactive
same,"activity change, negative = inhibition",[9]; [11],7.18% (inactive)
O=C(O)C1=CCCNC1,"activity change, negative = inhibition",[1]; [11],-0.308% (inactive)
same,Potency,[2],inactive
same,"activity change, negative = inhibition",[9]; [11],3.92% (inactive)
O=c1ccc2c(OCCCCc3ccccc3)c3ccoc3cc2o1,"activity change, negative = inhibition",[1]; [11],-12.4% (inactive)
same,Potency,[2],0.501 µM (active)
same,"activity change, negative = inhibition",[9]; [11],-20.3% (inactive)
O=c1[nH]c(=S)[nH]c(-c2ccccc2)c1Cc1c(O)ccc2ccccc12,Potency,[10],> 11.4 µM (inactive)
same,"activity change, negative = inhibition",[1]; [11],-11.2% [at 7.69 µM] (inactive)
same,Potency,[2],1 µM (active)
same,"activity change, negative = inhibition",[9]; [11],15.8% [at 7.69 µM] (inactive)
CCCn1c(=O)c2[nH]c(C3CCCC3)nc2n(CCC)c1=O,"activity change, negative = inhibition",[1]; at 17.2 µM (top of the series),-7.55% (inactive)
same,"activity change, negative = inhibition",[1]; at 38 µM (top of the series),-12.1% (inactive)
same,Potency,[2],1.26 µM (active) and 251 nM (active)
same,"activity change, negative = inhibition",[9]; at 17.2 µM (top of the series),11.5% (inactive)
same,"activity change, negative = inhibition",[9]; at 38 µM (top of the series),-0.836% (inactive)
Cc1nc2c(OCc3ccccc3)cccn2c1CC#N,"activity change, negative = inhibition",[1]; [11],-13% (inactive)
same,Potency,[2],2 µM (active) and 398 nM (active)
same,"activity change, negative = inhibition",[9]; [11],4.14% (inactive)
CCCc1c(OCCCOc2ccc(OCC(=O)O)cc2)ccc(C(C)=O)c1O,"activity change, negative = inhibition",[1]; [11],-9.01% (inactive)
same,Potency,[2],31.6 µM (active)
same,"activity change, negative = inhibition",[9]; [11],-26.4% (inactive)
O=C(OCCN1CCOCC1)C1(c2ccccc2)CCCCC1,"activity change, negative = inhibition",[1]; [11],-11.4% (inactive)
same,Potency,[2],31.6 µM (active)
CCC(=O)N1CCN(C(=O)c2ccccc2)CC1,"activity change, negative = inhibition",[1]; [11],-5.7% (inactive)
same,Potency,[2],inactive
same,"activity change, negative = inhibition",[9]; [11],3.73% (inactive)
CCCCCCCCCCCCCCSCC(=O)O,"activity change, negative = inhibition",[1]; [11],-3.84% (inactive)
same,Potency,[2],inactive
COc1ccc(C(=O)NCc2cccnc2)cc1C(=O)NCc1cccnc1,"activity change, negative = inhibition",[1]; at 17.2 µM (top of the series),9.58% (inactive)
same,"activity change, negative = inhibition",[1]; at 38 µM (top of the series),4.86% (inactive)
same,"activity change, negative = inhibition",[9]; at 17.2 µM (top of the series),-4.93% (inactive)
same,"activity change, negative = inhibition",[9]; at 38 µM (top of the series),-7.04% (inactive)
COc1ccc(-c2ccc(N)[n+](CCCC(=O)O)n2)cc1,"activity change, negative = inhibition",[1]; at 17.2 µM (top of the series),-6.26% (inactive)
same,"activity change, negative = inhibition",[1]; at 38 µM (top of the series),-9.04% (inactive)
same,Potency,[2],inactive
same,"activity change, negative = inhibition",[9]; at 17.2 µM (top of the series),1.69% (inactive)
same,"activity change, negative = inhibition",[9]; at 38 µM (top of the series),4.41% (inactive)
O=C(O)c1cc2cc(F)ccc2[nH]1,"activity change, negative = inhibition",[1]; at 17.2 µM (top of the series),14.4% (inactive)
same,"activity change, negative = inhibition",[1]; at 38 µM (top of the series),0.264% (inactive)
same,Potency,[2],inactive
same,"activity change, negative = inhibition",[9]; at 17.2 µM (top of the series),-6.32% (inactive)
same,"activity change, negative = inhibition",[9]; at 38 µM (top of the series),-3.11% (inactive)
